Data reported in the supplement of paper PMC3334620.
The full ranking holds about 33,000 sequences; the median of “E-score (-0.5 to 0.5)” is about -0.054, and the highest 2% start at about 0.39. What follows is part of a selection rich in the highest values, with near analogues and random picks from the rest.

target: Ylr278c (UniProt Q05854); experiment: PBM E-score (8-mer binding enrichment) (E-score (-0.5 to 0.5)); higher = stronger / more preferred TF binding; settings: protein concentration: 200 nM; construct: GST-DNA-binding domain
Chain of UniProt Q05854 (Q05854 whole entry, the tested form may be a part): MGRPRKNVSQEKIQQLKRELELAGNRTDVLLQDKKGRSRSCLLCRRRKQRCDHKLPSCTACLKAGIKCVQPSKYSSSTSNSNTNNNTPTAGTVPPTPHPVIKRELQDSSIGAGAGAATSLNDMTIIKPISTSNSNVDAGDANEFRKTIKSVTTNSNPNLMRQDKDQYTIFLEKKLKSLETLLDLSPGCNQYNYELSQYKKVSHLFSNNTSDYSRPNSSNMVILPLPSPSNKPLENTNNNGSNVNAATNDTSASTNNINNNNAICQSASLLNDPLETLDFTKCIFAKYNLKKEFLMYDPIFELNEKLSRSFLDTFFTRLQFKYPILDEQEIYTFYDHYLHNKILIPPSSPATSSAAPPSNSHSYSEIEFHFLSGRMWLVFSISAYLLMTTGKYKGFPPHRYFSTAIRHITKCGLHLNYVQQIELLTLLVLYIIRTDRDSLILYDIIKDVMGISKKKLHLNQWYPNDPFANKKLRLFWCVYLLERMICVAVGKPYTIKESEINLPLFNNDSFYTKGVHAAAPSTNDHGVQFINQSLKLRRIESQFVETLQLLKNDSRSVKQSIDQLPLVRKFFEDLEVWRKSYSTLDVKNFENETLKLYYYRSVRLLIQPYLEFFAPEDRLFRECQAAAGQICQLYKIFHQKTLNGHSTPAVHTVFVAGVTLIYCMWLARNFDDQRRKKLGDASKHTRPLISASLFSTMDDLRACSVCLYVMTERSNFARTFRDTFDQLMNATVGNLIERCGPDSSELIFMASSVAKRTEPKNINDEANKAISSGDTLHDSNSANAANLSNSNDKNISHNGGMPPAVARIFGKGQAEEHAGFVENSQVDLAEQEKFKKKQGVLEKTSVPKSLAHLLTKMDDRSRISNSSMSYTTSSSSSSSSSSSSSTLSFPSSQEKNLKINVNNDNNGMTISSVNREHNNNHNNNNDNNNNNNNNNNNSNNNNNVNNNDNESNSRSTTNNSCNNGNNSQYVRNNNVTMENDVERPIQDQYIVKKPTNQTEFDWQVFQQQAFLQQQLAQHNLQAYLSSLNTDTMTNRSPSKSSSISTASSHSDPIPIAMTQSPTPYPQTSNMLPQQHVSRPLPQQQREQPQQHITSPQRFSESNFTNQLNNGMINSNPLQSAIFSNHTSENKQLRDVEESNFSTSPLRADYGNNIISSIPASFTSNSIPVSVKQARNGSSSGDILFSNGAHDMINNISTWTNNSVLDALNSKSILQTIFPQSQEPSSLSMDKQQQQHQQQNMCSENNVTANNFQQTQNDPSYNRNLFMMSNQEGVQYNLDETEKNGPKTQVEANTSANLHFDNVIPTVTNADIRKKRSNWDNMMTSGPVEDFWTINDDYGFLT
Protocol: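 Universal 'all 10-mer' protein binding microarrays (Agilent AMADID 015681) probed with GST-tagged S. cerevisiae TFs (full-length or DBD) made by in vitro transcription/translation (PURExpress), about 100-200 nM. Bound TF was detected with fluorescent anti-GST. Each ungapped 8-mer (which stands for itself and its reverse complement) is scored by the PBM enrichment score (E-score), a modified Wilcoxon-Mann-Whitney statistic from -0.5 to +0.5, computed with the Universal PBM Analysis Suite. Scale: above 0.35 generally sequence-specific binding.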

| Sequence | PBM E-score |
| --- | --- |
| GAAATCGC | 0.214 |
| GGCCGGCC | 0.372 |
| GAGGCCGA | 0.217 |
| ACCTCATG | -0.349 |
| ACGCAGGA | -0.166 |
| CAGGACCG | 0.0623 |
| GTCCAAGA | -0.185 |
| CCCGGGAG | 0.294 |
| CTACGGAC | 0.261 |
| CTCCGCCC | 0.457 |
| GCGCGCAA | 0.219 |
| AGGAGATC | 0.0493 |
| ACCCCCGA | 0.261 |
| GGACTGAA | -0.00012 |
| AGCGGACA | 0.294 |
| GGATGCCA | -0.277 |
| AGTCCGGC | 0.44 |
| CTTCGGAC | 0.399 |
| AGATCGCC | -0.00696 |
| GGGCGGAA | 0.364 |
| GTCCCCGA | 0.217 |
| CCCTCCAA | -0.119 |
| CATTTCCA | -0.0597 |
| CAGGATCG | 0.00336 |
| CGTAGAAC | -0.0134 |

| Sequence | PBM E-score |
| --- | --- |
| CTGAGCTC | 0.0823 |
| TCTCGGCA | 0.266 |
| AATCCGCG | 0.323 |
| GCCGACGA | 0.248 |
| CATCCACG | -0.153 |
| CCAGTCCC | -0.0319 |
| AAACCGGC | 0.356 |
| AGTTGCGC | 0.233 |
| CTGAGTTA | -0.248 |
| CCGATTTC | 0.303 |
| CCAGGCAC | -0.0214 |
| TGTCCGAA | 0.407 |
| GTTCCGGA | 0.45 |
| CATAGCCA | -0.115 |
| GATTCGGA | 0.363 |
| TCTGCTCA | -0.298 |
| GCCGGAAC | 0.432 |
| ATTTCGGC | 0.275 |
| CTTTCCGC | 0.332 |
| AACGCCGG | 0.424 |
| ACTAGCCT | -0.0654 |
| ACATTGAG | -0.114 |
| ACATCCGC | 0.352 |
| CACTCCGC | 0.393 |
| GGGACTTA | -0.0692 |

| Sequence | PBM E-score |
| --- | --- |
| ACGGAAAA | 0.346 |
| GGGGCGTA | 0.0266 |
| CCATCGCC | 0.075 |
| GTCTCCAA | -0.111 |
| AATGGAAT | 0.0961 |
| ATTTTAAA | 0.0686 |
| ACACCGGA | 0.416 |
| CTGCGGCC | 0.2 |
| AAGCCGGC | 0.372 |
| GATGGGGC | -0.023 |
| ACGTAGAC | -0.244 |
| CTCGACCA | -0.232 |
| GCAGTTCC | 0.169 |
| CGGATCGA | 0.19 |
| AAGAGACT | -0.101 |
| CGTTCGGA | 0.41 |
| CCGCGCCA | 0.182 |
| CGGCGCCA | 0.214 |
| GTATCGGA | 0.431 |
| AGTTGTGG | -0.0534 |
| TACCGGGA | 0.381 |
| ATTCTAGA | -0.171 |
| GGCTAGAA | 0.0303 |
| GGTCCGAA | 0.439 |
| ACTCCGTG | 0.449 |

| Sequence | PBM E-score |
| --- | --- |
| CATGCTCA | -0.115 |
| GGGCAACA | 0.0452 |
| CGCTCCCA | 0.0833 |
| ACGGATCG | 0.142 |
| AAGTCGAG | -0.374 |
| AAGTTCAA | 0.118 |
| GTCCGCCA | 0.293 |
| ATCCCGTG | 0.212 |
| AGTCCAAA | -0.107 |
| AGTCTTGA | -0.247 |
| AATGCCGA | 0.392 |
| GGAGCTCC | 0.348 |
| CTTAAGAA | -0.14 |
| ATTGGAAC | -0.0837 |
| ATTCCTGG | -0.0751 |
| GCACCGGA | 0.429 |
| CGGAAAAA | 0.446 |
| GCCTATAA | -0.116 |
| GGATCGGA | 0.438 |
| GCGGAGTA | 0.449 |
| CATTCCGC | 0.32 |
| GCGGTGTA | 0.132 |
| GTCGGACA | 0.386 |
| TCGGAGCA | 0.455 |
| CCCTCCCA | 0.0446 |

| Sequence | PBM E-score |
| --- | --- |
| GATCCGGA | 0.439 |
| AACTGGCC | 0.0711 |
| GCCCGAAC | 0.215 |
| GCCGGGCA | 0.304 |
| ACTGCCCA | -0.151 |
| GTACGGAC | 0.249 |
| GAATGCGC | 0.182 |
| ATCGGAAG | 0.332 |
| AGGCTCCC | -0.0902 |
| ATATCCGC | 0.38 |
| CCCTCGGA | 0.394 |
| AGCTCCTC | -0.144 |
| AGTGCGGG | 0.258 |
| CCGGACCG | 0.426 |
| AGATCGGC | 0.224 |
| GACTCCAA | -0.221 |
| CATCCCCC | -0.0212 |
| AATCGGAA | 0.416 |
| AGTGGGAG | -0.221 |
| AAGGCCGT | 0.142 |
| AAAGTCCA | -0.0593 |
| GGGCTCAC | -0.0724 |
| GACCGGCA | 0.258 |
| GGGGATTA | 0.175 |
| CCTAGCAG | -0.268 |

| Sequence | PBM E-score |
| --- | --- |
| TGTCCTAA | -0.233 |
| AGAGTCGC | -0.14 |
| ATAGTCCC | -0.153 |
| AGTTCCGG | 0.433 |
| ATTGTCCC | 0.0603 |
| GCCCTTCC | -0.0379 |
| GACCCGGA | 0.391 |
| CAATCGGA | 0.425 |
| CGGCCACG | -0.0321 |
| CTTCGGCA | 0.274 |
| GTTCCGCA | 0.289 |
| AGGGCTAA | -0.0787 |
| TAAGGACA | -0.156 |
| CTGGAAAA | -0.00229 |
| AACTGTGG | -0.0559 |
| CGGAGTAG | 0.465 |
| CCTCCTAA | -0.122 |
| CTTGGAGA | -0.0088 |
| AAGTCCTG | -0.106 |
| AGGTCCAG | -0.113 |
| CGAGTACA | 0.0348 |
| TCCCGGCA | 0.333 |
| CAGAGTCC | 0.0837 |
| AGCTAGTA | -0.114 |
| GATAGTGA | -0.0321 |

| Sequence | PBM E-score |
| --- | --- |
| GACCGAAC | 0.122 |
| ACCCAGTC | -0.0927 |
| AGGAACTA | -0.0554 |
| GAAACTCC | 0.399 |
| ATCTAGTC | 0.0095 |
| GCTACAAA | -0.0551 |
| GGTTCGCA | 0.0401 |
| CGTCCAGC | -0.233 |
| CCCCGGCC | 0.287 |
| CTCAAGTC | -0.225 |
| ATTTCCGC | 0.397 |
| AGCCCGGC | 0.332 |
| CACGGAGA | 0.429 |
| GGTCCGGA | 0.446 |
| CAGTCCGC | 0.202 |
| TAAGAGGA | -0.0178 |
| CATCCGGA | 0.436 |
| AATTTTCC | 0.358 |
| AGGCCGGC | 0.342 |
| CCTCTCAA | 0.0673 |
| GCACCACC | 0.0569 |
| AGGCACTG | -0.178 |
| GTCCGACA | 0.393 |
| CGGGGATC | 0.408 |
